The whole screen tested about 5,500 compounds, of which about 2,000 (36%) were called active. Inconclusive results (about 18%) are left out. No stated cut-off is given here; in the data, active means normalized growth mostly below about 0.91 (no sharp cut-off); inconclusive means no clear call, values can overlap the other calls; inactive means mostly above about 0.92. This is one part of the list.
Assay: chemical genetic growth profiling, strain panel (AID 1159580);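 further: tested at 20 µM; growth read once vehicle control cultures reached saturation at 30 °C; 1 = growth at the plate median or of vehicle wells; lower values mean less growth of the strain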
Settings: growth OD

Measured: normalized growth

Cc1onc(-c2ccccc2Cl)c1C(=O)N[C@@H]1C(=O)N2[C@@H]1SC(C)(C)[C@@H]2C(=O)O
inactive: S. cerevisiae deletion strains, locus YJR066W, strain TOR1, hits give low values 0.986 | S. cerevisiae deletion strains, locus YKL009W, strain mrt4, hits give low values 1.02 | S. cerevisiae deletion strains, locus YKL068W, hits give low values 1.02 | S. cerevisiae deletion strains, locus YKL085W, strain MDH1 (second series), hits give low values 1.02 | S. cerevisiae deletion strains, locus YKL085W, strain MDH1, hits give low values 1.02 | S. cerevisiae deletion strains, locus YKL160W, strain elf1, hits give low values 1.02 | S. cerevisiae deletion strains, locus YKL190W, strain CNB1, hits give low values 1.01 | S. cerevisiae deletion strains, locus YKR001C, strain vps1, hits give low values 1.03 | S. cerevisiae deletion strains, locus YKR026C, strain gcn3, hits give low values 1.05 | S. cerevisiae deletion strains, locus YKR091W, strain srl3, hits give low values 1.02 | S. cerevisiae deletion strains, locus YLL001W, strain dnm1, hits give low values 1.02 | S. cerevisiae deletion strains, locus YLL026W, hits give low values 1.01 | S. cerevisiae deletion strains, locus YLL041C, strain sdh2, hits give low values 1.02 | S. cerevisiae deletion strains, locus YLR027C, strain aat2, hits give low values 1.01 | S. cerevisiae deletion strains, locus YLR039C, strain RIC1, hits give low values 1.02 | S. cerevisiae deletion strains, locus YLR058C, strain SHM2, hits give low values 1.02 | S. cerevisiae deletion strains, locus YLR102C, strain apc9, hits give low values 1.03 | S. cerevisiae deletion strains, locus YLR113W, strain HOG1, hits give low values 1.05 | S. cerevisiae deletion strains, locus YLR221C, strain rsa3, hits give low values 0.979 | S. cerevisiae deletion strains, locus YLR258W, strain gsy2, hits give low values 1.02 | S. cerevisiae deletion strains, locus YLR262C, strain YPT6 (second series), hits give low values 1 | S. cerevisiae deletion strains, locus YLR262C, strain YPT6, hits give low values 1.01 | S. cerevisiae deletion strains, locus YLR268W, strain sec22, hits give low values 1.04 | S. cerevisiae deletion strains, locus YLR320W, strain mms22, hits give low values 1 | S. cerevisiae deletion strains, locus YLR330W, strain CHS5, hits give low values 1.01 | S. cerevisiae deletion strains, locus YLR342W, strain FKS1 (second series), hits give low values 1.02 | S. cerevisiae deletion strains, locus YLR342W, strain FKS1, hits give low values 1.02 | S. cerevisiae deletion strains, locus YLR357W, strain rsc2, hits give low values 1.03 | S. cerevisiae deletion strains, locus YLR370C, strain arc18, hits give low values 1.02 | S. cerevisiae deletion strains, locus YLR371W, strain rom2, hits give low values 1.03 | S. cerevisiae deletion strains, locus YLR384C, strain iki3, hits give low values 1.02 | S. cerevisiae deletion strains, locus YLR418C, strain cdc73, hits give low values 1.04 | S. cerevisiae deletion strains, locus YML016C, strain PPZ1, hits give low values 1.01 | S. cerevisiae deletion strains, locus YML032C, strain rad52, hits give low values 1.01 | S. cerevisiae deletion strains, locus YML120C, strain ndi1, hits give low values 1.04 | S. cerevisiae deletion strains, locus YML124C, strain tub3, hits give low values 1.03 | S. cerevisiae deletion strains, locus YMR058W, strain fet3, hits give low values 1.04 | S. cerevisiae deletion strains, locus YMR078C, strain ctf18, hits give low values 1.04 | S. cerevisiae deletion strains, locus YMR125W, strain sto1, hits give low values 1.04 | S. cerevisiae deletion strains, locus YMR129W, hits give low values 1.01 | S. cerevisiae deletion strains, locus YMR205C, strain PFK2, hits give low values 1.04 | S. cerevisiae deletion strains, locus YMR223W, strain ubp8, hits give low values 1.02 | S. cerevisiae deletion strains, locus YMR231W, strain pep5, hits give low values 1.02 | S. cerevisiae deletion strains, locus YMR263W, strain SAP30, hits give low values 1.02 | S. cerevisiae deletion strains, locus YMR307W, strain GAS1, hits give low values 1.03 | S. cerevisiae deletion strains, locus YNL067W, strain RPL9B, hits give low values 1.02 | S. cerevisiae deletion strains, locus YNL071W, strain lat1, hits give low values 1.01 | S. cerevisiae deletion strains, locus YNL153C, strain GIM3, hits give low values 1.01 | S. cerevisiae deletion strains, locus YNL183C, strain NPR1, hits give low values 0.968 | S. cerevisiae deletion strains, locus YNL209W, strain ssb2, hits give low values 1.01 | S. cerevisiae deletion strains, locus YNL233W, strain BNI4, hits give low values 1.01 | S. cerevisiae deletion strains, locus YNL248C, strain rpa49, hits give low values 0.948 | S. cerevisiae deletion strains, locus YNL250W, strain rad50, hits give low values 1.01 | S. cerevisiae deletion strains, locus YNL271C, strain bni1, hits give low values 1.03 | S. cerevisiae deletion strains, locus YNL298W, strain CLA4, hits give low values 1.04 | S. cerevisiae deletion strains, locus YNL307C, strain MCK1, hits give low values 1.04 | S. cerevisiae deletion strains, locus YNL322C, strain KRE1 (second series), hits give low values 1.01 | S. cerevisiae deletion strains, locus YNL322C, strain KRE1, hits give low values 1 | S. cerevisiae deletion strains, locus YNR049C, strain mso1, hits give low values 1.02 | S. cerevisiae deletion strains, locus YNR052C, strain pop2, hits give low values 1.01 | S. cerevisiae deletion strains, locus YOL012C, strain htz1 1.96 | S. cerevisiae deletion strains, locus YOL147C, strain pex11, hits give low values 1.03 | S. cerevisiae deletion strains, locus YOR001W, strain rrp6, hits give low values 1.04 | S. cerevisiae deletion strains, locus YOR061W, strain CKA2, hits give low values 1.01 | S. cerevisiae deletion strains, locus YOR069W, strain VPS5, hits give low values 1.01 | S. cerevisiae deletion strains, locus YOR070C, strain gyp1, hits give low values 1.01 | S. cerevisiae deletion strains, locus YOR080W, strain dia2, hits give low values 1.03 | S. cerevisiae deletion strains, locus YOR083W, strain WHI5, hits give low values 1.03 | S. cerevisiae deletion strains, locus YOR106W, strain vam3, hits give low values 1.03 | S. cerevisiae deletion strains, locus YOR136W, strain idh2, hits give low values 1.03 | S. cerevisiae deletion strains, locus YOR144C, strain elg1, hits give low values 1.02 | S. cerevisiae deletion strains, locus YOR184W, strain ser1, hits give low values 1.03 | S. cerevisiae deletion strains, locus YOR231W, strain MKK1, hits give low values 1.01 | S. cerevisiae deletion strains, locus YOR265W, strain rbl2, hits give low values 1.02 | S. cerevisiae deletion strains, locus YOR270C, strain vph1, hits give low values 1.04 | S. cerevisiae deletion strains, locus YOR290C, strain snf2, hits give low values 1.01 | S. cerevisiae deletion strains, locus YOR316C, strain cot1, hits give low values 1.03 | S. cerevisiae deletion strains, locus YPL051W, strain arl3, hits give low values 1.02 | S. cerevisiae deletion strains, locus YPL055C, strain LGE1, hits give low values 1.03 | S. cerevisiae deletion strains, locus YPL078C, strain atp4, hits give low values 1.03 | S. cerevisiae deletion strains, locus YPL106C, strain sse1, hits give low values 1.03 | S. cerevisiae deletion strains, locus YPL240C, strain hsp82, hits give low values 1.01 | S. cerevisiae deletion strains, locus YPL241C, strain CIN2, hits give low values 1 | S. cerevisiae deletion strains, locus YPL256C, strain CLN2, hits give low values 1.01 | S. cerevisiae deletion strains, locus YPR119W, strain clb2, hits give low values 1.03 | S. cerevisiae deletion strains, locus YPR141C, strain kar3, hits give low values 1.04 | S. cerevisiae deletion strains, locus YPR163C, strain tif3, hits give low values 1.04 | S. cerevisiae deletion strains, locus YPR167C, strain met16, hits give low values 1.03 | S. cerevisiae deletion strains, strain wtn01, hits give low values 1.02 | S. cerevisiae strains, strain wild type, hits give low values 1.01
